PubChem BioAssay (Tox21)
Records with an inconclusive call do not appear. Active and inactive are the calls of the source. Calls come from the whole dose curve; as a rule, active = well fitted curve in the direction sought with a large enough effect in the signal ratio in the repeat runs (not every such curve was filed as active); inconclusive = weak or mixed curves, or a change in a side signal; inactive = no such curve, though single readings can be large or run the other way; the % refers to the signal ratio.

Assay: qHTS assay to identify small molecule agonists of the NFkB signaling pathway (AID 1159509)
Settings: NFkB-bla ME-180 cells, beta-lactamase FRET ratio, 5 h; series mostly up to 61 µM
Source text: National Center for Advancing Translational Sciences [NCATS]
NIH Chemical Genomics Center [NCGC]
U.S. Environmental Protection Agency [EPA]
National Institutes of Environmental Health Sciences [NIEHS]
National Toxicology Program [NTP]
U.S. Food and Drug Administration [FDA]
Transcription factors and their stimulated target gene expression play pivotal roles across many cellular processes including responses to environmental stimuli. Proper regulation of associated pathways is critical to maintain cell health and function. Constitutive activation of transcription factor pathways has been implicated in tumors as it may block cellular functions such as apoptosis and lead to invasion and metastasis. One important transcription factor that stimulates gene expression in response to cytokines, UV radiation, and other stimuli is nuclear factor-kappa B (NFkB). To measure activation of the NFkB pathway, the CellSensor NFkB-bla ME-180 cell line (Life Technologies, Carlsbad, CA) that stably expresses beta-lactamase reporter gene under the regulation of a NF-kB response element was used. This assay allows measurement of the NFkB pathway activity induced by compounds in a ME-180 cell line. This system quantitates NF-kB activity using a FRET-based assay system where beta-lactamase expression disrupts FRET, allowing for fluorescent measurement of activity. This cell line has been used to screen the Tox21 10K compound library and to identify compounds that induce the NFkB pathway activity.
Tox21 Assay Protocol Summary:
NFkB-bla ME-180 cells were dispensed at 2,000 cells/6 uL of assay medium per well into black wall/clear-bottom 1536-well plates using a Multidrop Combi (ThermoFisher Scientific, Waltham, MA) dispenser. After the assay plates were incubated at 37 C and 5% CO2 for an overnight, 23 nL of compounds dissolved in DMSO, positive controls or DMSO only was transferred to the assay plate by a Pintool station (Kalypsys, San Diego, CA). The assay plates were incubated at 37 C and 5% CO2 for 5 hr. One uL of LiveBLAzer B/G FRET substrate (Life Technologies) was added using a Flying Reagent Dispenser (Aurora Discovery, San Diego, CA) and the plates were incubated at room temperature for 1.5 hr. Fluorescence intensity (405 nm excitation, 460 nm and 530 nm emissions) was measured using an Envision plate reader (PerkinElmer, Shelton, CT).
% is set by controls: 0 for no effect and ±100 for the full control effect.

Compound | outcome | activation
CCN1CCC[C@H]1CNC(=O)c1c(O)c(Cl)cc(Cl)c1OC | inactive | –
CCCCCCCCCCCC | inactive | –
CC/C=C\CC/C=C/C(OCC)OCC | inactive | –
O=C1OC(=O)C2CCCCC12 (stereo not given) | inactive | –
Cc1cccn2c(=O)c(-c3nnn[nH]3)cnc12 | inactive | –
O=C(O)CNC(=O)c1ccc([N+](=O)[O-])cc1 | inactive | –
CCOC(=O)c1cccc(N)c1 | inactive | –
CCN(CC)CCNC(=O)c1cc(S(C)(=O)=O)ccc1OC | inactive | –
CCN1CCC[C@H]1CNC(=O)c1cc(S(N)(=O)=O)ccc1OC | inactive | –
CC(=O)OC/C=C(\C)CC/C=C(\C)CCC=C(C)C | inactive | –
N[C@H]1CN(c2c(F)cc3c(=O)c(C(=O)O)cn(C4C[C@H]4F)c3c2Cl)CC12CC2 (stereo not given in full) | inactive | –
CC(C)(c1ccc(O)cc1)c1ccc(O)cc1 | inactive | –
Cc1cnc(NS(=O)(=O)c2ccc(N)cc2)nc1 | inactive | –
CC(=O)CC(C)C | inactive | –
COC(=O)c1ccc(C)cc1C1=NC(C)(C(C)C)C(=O)N1 (stereo not given) | inactive | –
O=C(O)c1ccccc1OP(=O)(O)O | inactive | –
O=C(CCCN1CCC(O)(c2cccc(C(F)(F)F)c2)CC1)c1ccc(F)cc1 | inactive | –
NC(=O)c1ccc([N+](=O)[O-])cc1 | inactive | –
CN1C(=O)N(C)C(O)C1O (stereo not given) | inactive | –
CCCCCCCCCCCCCC=O | – | -1.29% [at 6.95 µM] (inactive)

Compound | outcome | activation
O=C1CCCC(=O)C1 | inactive | –
CCCCC(CC)COC(=O)c1ccccc1O (stereo not given) | inactive | –
Cn1c(N)c(N=O)c(=O)n(C)c1=O | inactive | –
CCOC(=O)c1ccc(C)cc1 | inactive | –
COC(=O)CCSCCC(=O)OC | inactive | –
CCOC(=O)c1c(C)n(C)c2ccc(O)cc12 | inactive | –
NC(CSCC(=O)O)C(=O)O (stereo not given) | inactive | –
C[N+](C)(C)CCCCCC[N+](C)(C)C | inactive | –
N=C(N)c1ccc(OCCCOc2ccc(C(=N)N)cc2)cc1 | inactive | –
Cc1nc2c([nH]1)c(=O)n(C)c(=O)n2Cc1ccco1 | inactive | –
CCn1nc(C(=O)O)c(=O)c2cc3c(cc21)OCO3 | inactive | –
CN(C(=O)c1c(O)c2ccccc2n(C)c1=O)c1ccccc1 | inactive | –
COC(=O)[C@@H](N)Cc1ccc(O)c(O)c1 | inactive | –
COCCCOCCCOC | inactive | –
O=c1n(CCO)c(=O)n(CCO)c(=O)n1CCO | inactive | –
CCOC(=O)CCC(C)=O | inactive | –
CCCCCCCCS(=O)(=O)Cl | inactive | –
CCCCCOC(=O)CCCCC | inactive | –
CC1(C)C(O)C(C)(C)C1O (stereo not given) | inactive | –
CCC(C)C1CCCCC1=O (stereo not given) | inactive | –
